Source: PubChem (National Center for Advancing Translational Sciences (NCATS))
Shiga toxin inh: Shiga toxin inhibition. 290,000 tested, 9.2% active. inhibition, % at 38.7 µM. Vero cells, Shiga toxin protein synthesis inhibition reporter; in the data active = inhibition mostly above about 28%, no sharp cut-off; inactive = mostly below about 43%; also: 0% is about no effect
TbPYK inhibitor: inhibitors of Trypanosoma brucei pyruvate kinase | Q57TT1 | TbPYK enzyme, Kinase-Glo Plus ATP luminescence, 45 min | Potency, µM (titrated, usually from 76.8 µM), without a hit: top-dose activity, negative = inhibition, most hits filed as inhibitors | 410,000 tested, 0.12% active | AID 624173; also: potency is read from the fitted curve at half-maximal effect; % is scaled to controls: 0 for no effect and ±100 for the full control effect; nearly all actives have a fitted effect of over 50% in size
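Luminescence from Kinase-Glo Plus, added after a 45-minute room-temperature reaction, served as the end-point read-out. The enzyme and substrate were preincubated with compound before ADP (130 uM final) initiated turnover. Concentration-effect curves came from normalized qHTS data.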
CHX counter: counter-screen for Shiga toxin inhibitors: cycloheximide protein synthesis inhibition; 300,000 tested, 12% active; max response, %; AID 2314; cell reporter, cycloheximide protein synthesis inhibition counterscreen; in the data active = max response mostly above about 13%, no sharp cut-off; inactive = mostly below about 14%; also: read at 38.3 µM for the half of the compounds with a filed dose; 0% is about no effect
RE007 growth inh: less growth of the S. pombe RE007 Vpr strain; S. pombe RE007 Vpr strain, BacTiter-Glo ATP luminescence, 24 h; Potency, µM (highest dose often 92.2 µM), for the others: at the highest dose activity change, negative = less growth, usual class: inhibitors; 360,000 tested, 0.21% active; active = well fitted falling curve with a large enough effect; inconclusive = small, poorly fitted or top-dose-only effect; inactive = no such curve, though single readings can be large or run the other way; also: potency is read from the fitted curve at half-maximal effect; % is scaled to controls: 0 for no effect and ±100 for the full control effect; nearly all actives have a fitted effect of over 50% in size
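Fission yeast RE007 carrying one integrated HIV-1 vpr copy, seeded at OD 0.01 in PMG+AL medium with 23 nL pinned compound. Grown 24 h at 30 degrees; viability read by BacTiter-Glo luminescence after 5 min.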
LmPK inh: blocks Leishmania mexicana pyruvate kinase activity; Q27686; Potency, µM (titrated, usually from 57.5 µM), for inactives: at the highest dose activity change, negative = inhibition, hits mostly inhibitors; purified LmPK, Kinase-Glo ATP luminescence, 1 h; AID 1721; 290,000 tested, 0.37% active; also: potency is read from the fitted curve at half-maximal effect; % is scaled to controls: 0 for no effect and ±100 for the full control effect
Target sequence (Q27686 whole entry, looked up): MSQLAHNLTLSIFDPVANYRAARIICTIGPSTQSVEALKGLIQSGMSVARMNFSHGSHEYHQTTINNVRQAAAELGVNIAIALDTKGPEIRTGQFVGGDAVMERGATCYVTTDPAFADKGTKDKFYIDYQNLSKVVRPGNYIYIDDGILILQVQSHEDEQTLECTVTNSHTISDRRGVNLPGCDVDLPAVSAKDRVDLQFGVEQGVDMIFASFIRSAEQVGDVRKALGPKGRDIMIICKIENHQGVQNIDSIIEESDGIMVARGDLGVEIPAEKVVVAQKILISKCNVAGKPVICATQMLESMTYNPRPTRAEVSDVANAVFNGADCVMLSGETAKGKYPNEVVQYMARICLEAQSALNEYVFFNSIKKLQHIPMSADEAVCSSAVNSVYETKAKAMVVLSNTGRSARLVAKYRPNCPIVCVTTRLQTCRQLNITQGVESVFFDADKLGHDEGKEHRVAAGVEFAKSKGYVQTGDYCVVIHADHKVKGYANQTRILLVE
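Purified LmPK (0.1 nM) converted ADP (0.1 mM) to ATP with PEP (0.5 mM) in imidazole buffer pH 7.2 with KCl and MgCl2, 1 h at room temperature. ATP was read by Kinase-Glo luminescence; data normalized to uninhibited and no-enzyme controls.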
FBPA Giardia inh: blocks Giardia fructose-bisphosphate aldolase activity | A8B2U2 | purified Giardia FBPA | Potency, µM (doses to about 59.6 µM), for inactives: at the top dose activity, negative = inhibition, usual class: inhibitors | 290,000 tested, 0.71% active; also: potency is read from the fitted curve at half-maximal effect; % is scaled to controls: 0 for no effect and ±100 for the full control effect; nearly all actives have a fitted effect of over 55% in size
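Giardia FBPA (40 nM reagent) was preincubated 10 min at RT with compound (up to 57.5 uM final), then substrate plus GAPDH/TPI/NAD/arsenate coupling system with diaphorase/resazurin was added; resorufin fluorescence (525/598 nm) was read after 20 min.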
Numbers without * were called inactive; [ ] = dose if it differs, or a comment. Shown is part of a subset that was picked to be rich in hits. Unless noted, calls follow the shape of the dose curve; as a rule, active = well fitted curve in the direction sought with a large enough effect; inconclusive = small, poorly fitted or top-dose-only effect, or another doubt; inactive = no such curve, though single readings can be large; an effect the other way counts as inactive or inconclusive.

How did COc1ccc(-c2noc(-c3ccccc3C(=O)NCc3ccco3)n2)cc1 do in these assays?
Shiga toxin inh: 17; TbPYK inhibitor: -1%; CHX counter: 15*; RE007 growth inh: -2%; LmPK inh: -2%; FBPA Giardia inh: 3%

How did COc1cccc(CNC(=O)CCC2CCCN(C(=O)Cc3ccccc3F)C2)c1 (configuration not stated) do in these assays?
Shiga toxin inh: 23; TbPYK inhibitor: -8%; CHX counter: 5; RE007 growth inh: -8%; LmPK inh: 3%; FBPA Giardia inh: 2%

How did CCOC(=O)c1ccc(NC(=O)C2=C(C)C(=O)OC23CCN(C(C)C)CC3)cc1 do in these assays?
TbPYK inhibitor: -3%

Results for Cc1onc(-c2ccccc2)c1-c1csc(N/N=C/c2ccccc2)n1 ?
Shiga toxin inh: 18; TbPYK inhibitor: -3%; CHX counter: 2; RE007 growth inh: 19%; LmPK inh: 1%; FBPA Giardia inh: -10%

What do the screens show for `CCCCc1nc2cc(C(=O)N(C)C3CCOCC3)ccc2o1`?
Shiga toxin inh: 116*; TbPYK inhibitor: 9%; CHX counter: 68*; RE007 growth inh: -9%; LmPK inh: -6%; FBPA Giardia inh: 16%

Results for Cc1ccc(NC(=O)Nc2ncnc3nc[nH]c23)cc1 ?
Shiga toxin inh: 41*; TbPYK inhibitor: -10%; CHX counter: 22*; RE007 growth inh: -3%; LmPK inh: -8%; FBPA Giardia inh: 0%

What do the screens show for `C/C(=N\NC(=O)c1ccoc1C)c1ccc(Br)s1`?
Shiga toxin inh: 80*; TbPYK inhibitor: -7%; CHX counter: 57*; RE007 growth inh: -13%; LmPK inh: -15%

How did COc1ccc(/C(C)=N/Nc2ccc(C(=O)O)cc2)c(OC)c1 do in these assays?
Shiga toxin inh: 53*; TbPYK inhibitor: 11%; CHX counter: 61*; RE007 growth inh: -7%; LmPK inh: 1%; FBPA Giardia inh: -1%

How did Cc1ccccc1NC(=O)c1ccc2c(c1)OCCO2 do in these assays?
Shiga toxin inh: 137*; TbPYK inhibitor: -5%; CHX counter: 18*; RE007 growth inh: 0%; LmPK inh: -11%; FBPA Giardia inh: -2%

What do the screens show for `O=C1N=C(N2CCN(c3ccccc3)CC2)S/C1=C/c1cccs1`?
Shiga toxin inh: -3; TbPYK inhibitor: 0%; CHX counter: 1; RE007 growth inh: 5%; LmPK inh: 2%; FBPA Giardia inh: -5%

Results for O=C(c1ccnc(Cl)c1)N1CCCC(N2CCN(c3ccccc3F)CC2)C1 (configuration not stated) ?
Shiga toxin inh: -4; TbPYK inhibitor: 1%; CHX counter: -2; RE007 growth inh: -26%; LmPK inh: 3%; FBPA Giardia inh: 11%

Results for Cc1cccc(CCNC(=O)CNS(=O)(=O)c2ccc3nc(C)sc3c2)c1 ?
Shiga toxin inh: -5; TbPYK inhibitor: 3%; CHX counter: -4; RE007 growth inh: 1%; LmPK inh: -11%

Results for Cc1cc(N2CCC(C)CC2)nc2ccc(NC(=O)CCC(=O)N3CCN(c4ccccc4F)CC3)cc12 ?
TbPYK inhibitor: 1%

Results for O=C(c1ccsc1)N1CCCC(N2CCOCC2)C1 (configuration not stated) ?
Shiga toxin inh: -2; TbPYK inhibitor: 2%; CHX counter: -3; RE007 growth inh: -15%; LmPK inh: 6%

Results for N#Cc1ccccc1NC(=O)C(=O)NCC(c1ccc2c(c1)OCO2)N1CCOCC1 (configuration not stated) ?
TbPYK inhibitor: 8%

Results for Cc1ccc(CNC(=O)C(=O)NCC(c2ccco2)S(=O)(=O)c2ccc(C)cc2)cc1 (configuration not stated) ?
TbPYK inhibitor: 3%

Results for COc1cccc(-c2nnn(CC(C)=O)n2)c1 ?
Shiga toxin inh: active; TbPYK inhibitor: -2%; CHX counter: 53*; RE007 growth inh: -2%; LmPK inh: -10%; FBPA Giardia inh: 1%

How did O=C(COc1ccc2ccccc2c1Br)N1CCOCC1 do in these assays?
Shiga toxin inh: 39*; TbPYK inhibitor: -15%; CHX counter: 25; RE007 growth inh: inconclusive; LmPK inh: 1%; FBPA Giardia inh: -15%

How did O=C(NC(=S)Nc1cccc(NC(=S)NC(=O)c2ccco2)n1)c1ccco1 do in these assays?
Shiga toxin inh: -1; TbPYK inhibitor: 4%; CHX counter: 9; RE007 growth inh: 6%; LmPK inh: 2%; FBPA Giardia inh: inconclusive

How did O=c1c2ccccc2c(C=Nc2cccc(S(=O)(=O)NCc3ccco3)c2)c(O)n1-c1ccc(Cl)cn1 do in these assays?
Shiga toxin inh: 51*; TbPYK inhibitor: 0%; CHX counter: 44*; RE007 growth inh: 1%; LmPK inh: 5%; FBPA Giardia inh: 1%

How did CN(CC(=O)Nc1sccc1C(N)=O)S(=O)(=O)c1ccc(Cl)cc1 do in these assays?
TbPYK inhibitor: 0%; RE007 growth inh: -8%

Results for Cc1ccc(C(=O)Nc2ccccc2C(=O)NC(C(=O)O)C(C)C)cc1 (configuration not stated) ?
Shiga toxin inh: 48*; TbPYK inhibitor: -15%; CHX counter: 21; RE007 growth inh: 2%; LmPK inh: -7%; FBPA Giardia inh: inconclusive

Results for Cc1c(NS(=O)(=O)c2cccs2)cccc1-c1nc2cccnc2s1 ?
Shiga toxin inh: 22; TbPYK inhibitor: 0%; CHX counter: 24*; RE007 growth inh: -18%; LmPK inh: 2%; FBPA Giardia inh: 16%

What do the screens show for `Cc1csc(NC(=O)c2nc3nccc(C)n3n2)n1`?
Shiga toxin inh: 72*; TbPYK inhibitor: inconclusive; CHX counter: 18*; RE007 growth inh: -9%; LmPK inh: -9%; FBPA Giardia inh: inconclusive

How did CCc1ccc(Nc2n[n+](-c3ccccc3)c(-c3ccc(OCc4ccccc4)cc3)s2)cc1 do in these assays?
Shiga toxin inh: 14; TbPYK inhibitor: -7%; CHX counter: 19*; RE007 growth inh: -3%; LmPK inh: -3%; FBPA Giardia inh: inconclusive

How did O=C(Nc1cccc2c1CCCC2)c1ccccc1F do in these assays?
Shiga toxin inh: 44; TbPYK inhibitor: 8%; CHX counter: 22*; RE007 growth inh: -6%; LmPK inh: -1%; FBPA Giardia inh: -11%

What do the screens show for `Cc1ccc(/C=N/Nc2cccc3cccnc23)c(O)c1`?
Shiga toxin inh: 48; TbPYK inhibitor: -5%; CHX counter: 28*; RE007 growth inh: -16%; LmPK inh: -18%; FBPA Giardia inh: -17%

Results for Fc1ccc(Nc2nc(SCc3cccc(F)c3)nc3ccccc23)cc1 ?
TbPYK inhibitor: -2%

How did Cc1cccc(NC(=O)Cn2c(=O)n(Cc3nc(-c4ccccc4)no3)c(=O)c3ccccc32)c1 do in these assays?
TbPYK inhibitor: 0%

How did CC(=O)Nc1nc(-c2ccc3c(c2)CCN3C(=O)C2CC2)c(C)s1 do in these assays?
Shiga toxin inh: 14; TbPYK inhibitor: -6%; CHX counter: 7; RE007 growth inh: -11%; LmPK inh: -4%
